For 15 compounds, AC50 results are on record in PubChem BioAssay AID540356 (Broad Institute, 2011).

The AC50 is the midpoint of the concentration-response curve, whichever way the signal moves.

The whole screen tested about 2,500 compounds, of which about 360 (14%) were called active.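 Rule for the calls: active = signal-lowering compounds whose fitted half-maximal concentration AC50 is no higher than ten times their top tested concentration; inconclusive = flat curve with 30 to 70% inhibition, or poor fit; inactive = flat within 30%, signal increase, or AC50 above limit.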 Only a sample is shown.

This assay in a line: non-specific inhibitors of H2O2 luminol chemiluminescence – biochemical, luminescence, no ALR or DTT, cherry-pick, artefact control for ALR inhibitor project, dose response (AID 540356). As to conditions: HRP/H2O2 luminol luminescence counterscreen; series mostly up to 10 µM. A general note: Counterscreens check selectivity or assay interference.
Take `CC(=O)Nc1ccccc1OP1(=O)COc2ccccc2OC1`: the AC50 entry was “inactive”.

Turning to `CCc1ccc(N2C(=O)NC(=O)/C(=C\C=C\c3ccco3)C2=O)cc1`, the AC50 result was “inactive”.

As for `C=CCN1C(=O)NC(=O)/C(=C\c2ccc(-c3ccccc3[N+](=O)[O-])o2)C1=O`, the AC50 entry is “inactive”.

As for `NCCc1ccc(O)c(O)c1`, the AC50 was 6.13 µM (active).

For the compound `CN=C(SCc1ccccc1)c1c(O)n(C)c(=O)n(C)c1=O`, the AC50 result is “inactive”.

With `Cn1c(O)c(/C=N/Nc2ccccc2)c(=O)n(C)c1=O`, the AC50 was 1.32 µM (active).

In the case of `CCNc1ccc(P(=S)(N(C)C)N(C)C)cc1`, the AC50 entry is “inactive”.

For the compound `CC1=NN(c2ccccc2)C(=O)C1/C=C1/C(=O)NC(=O)N(c2cc(C)cc(C)c2)C1=O` (stereo not given), the AC50 result was “inactive”.

For `C/C(CCc1c[nH]c2ccccc12)=N\O`, the AC50 entry was “inactive”.

On to `CNCCc1ccc(O)c(O)c1`, for which the AC50 result was “inactive”.

With `CCCN1CCc2cccc3c2[C@H]1Cc1ccc(O)c(O)c1-3`, the AC50 is 9.91 µM (active).

As to `Cc1ccc(/C=C2\C(=O)NC(=O)N(CCc3ccc(F)cc3)C2=O)s1`, the AC50 entry was “inactive”.

Take `O=C(O)C12C3CCCC1C32c1ccccc1` (stereo not given): the AC50 entry is “inactive”.

As for `N/C(=N\[N+](=O)[O-])N/N=C/c1ccc(O)cc1`, the AC50 entry was “inactive”.

With `Cc1ccc(/C=C2\C(=O)NC(=O)N(Cc3ccccc3Cl)C2=O)o1`, the AC50 result was “inactive”.
